Screening results (PubChem BioAssay)
SMN2 splice enh = SMN2 splice variant enhancement; hit rate 2.8% among 210,000; AID 1458; HEK293 SMN2-luciferase splicing reporter, luminescence, 30-36 h; Potency, µM (top dose mostly 46.1 µM), for the others: at the highest dose activity change, positive = activation, actives largely listed as activators; also: % of control where 0% means no effect; nearly all actives have a fitted effect of over 55% in size
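HEK293 cells carry an SMN2 […]–luciferase reporter in which exon 7 inclusion puts luciferase in frame. Cells were plated 10-12 h before compound addition, then incubated 30-36 h at 37C. ONE-Glo luminescence was read; sodium butyrate at 4.5 mM final served as control.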
NPC1 promoter act = activates the NPC1 promoter; Potency, µM (doses to about 9.22 µM), without a hit: at the top dose activation, actives largely listed as activators; hit rate 2.4% among 320,000; Huh7 NPC1 promoter luciferase reporter, 24 h; also: % of control where 0% means no effect; nearly all actives have a fitted effect of over 60% in size
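Luminescence from an NPC1 promoter-driven luciferase reporter in stably transfected Huh7 cells was measured after 24 h compound treatment at 37 °C, followed by 10 min ambient incubation with luciferase detection reagent.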
FLuc modulator = inhibits or activates purified firefly luciferase, miR-21 counter-screen; P08659; Potency, µM (series often up to 57.5 µM), inactives show top-dose activity change, negative = inhibition, most hits filed as inhibitors; purified FLuc, Km substrates, luminescence inhibition; hit rate 6.9% among 360,000;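 also: plate controls were vehicle for no effect and reference inhibitor for full effect; nearly all actives have a fitted effect of over 55% in size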
Target sequence (P08659 whole entry, looked up): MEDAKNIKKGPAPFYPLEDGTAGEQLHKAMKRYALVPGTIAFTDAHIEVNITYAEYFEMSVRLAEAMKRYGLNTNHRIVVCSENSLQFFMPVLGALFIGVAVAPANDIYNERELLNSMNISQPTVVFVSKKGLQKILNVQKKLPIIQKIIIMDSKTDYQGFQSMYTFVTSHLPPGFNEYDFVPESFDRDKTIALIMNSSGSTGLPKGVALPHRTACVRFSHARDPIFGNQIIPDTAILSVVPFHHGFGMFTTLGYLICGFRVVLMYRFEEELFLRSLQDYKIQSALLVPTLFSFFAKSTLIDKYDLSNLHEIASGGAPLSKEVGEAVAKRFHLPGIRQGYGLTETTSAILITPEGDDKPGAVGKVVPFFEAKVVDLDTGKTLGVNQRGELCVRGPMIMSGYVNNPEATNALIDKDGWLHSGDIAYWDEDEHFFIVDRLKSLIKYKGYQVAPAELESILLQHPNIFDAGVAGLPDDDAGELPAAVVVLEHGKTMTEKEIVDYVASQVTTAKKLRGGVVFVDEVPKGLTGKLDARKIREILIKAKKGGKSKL
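Purified P. pyralis luciferase, 10 nM final, with Km-level 10 uM D-luciferin and 10 uM ATP in 50 mM Tris acetate pH 7.5, 10 mM Mg acetate, 0.01% Tween-20, 0.05% BSA; 6-point qHTS titration about 60 µM downward; luminescence read.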
KinaseGlo FLuc = counter-screen: inhibitors of Kinase-Glo firefly luciferase | Kinase-Glo luciferase, ATP luminescence, 8 min | Potency, µM (titrated, usually from 38.3 µM), inactives show top-dose activity change, negative = inhibition, hits mostly inhibitors | hit rate 0.28% among 200,000 | AID 1379; also: % is scaled to controls: 0 for no effect and ±100 for the full control effect; nearly all actives have a fitted effect of over 60% in size
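Substrate mix (final 50 mM imidazole pH 7.2, 50 mM KCl, 7 mM MgCl2, 10 uM ATP, 0.01% Tween 20, 0.05% BSA) plus pin-tool compound, then Kinase-Glo detection mix; 8 min ambient, luminescence read.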
Rab9 prom act = activators of Rab9 promoter | Potency, µM (titrated, usually from 9.22 µM), for inactives: at the highest dose activation, negative = inhibition, usual class: activators | hit rate 2.8% among 320,000 | Huh7 Rab9 promoter-luciferase reporter, luminescence, 24 h; also: % of control where 0% means no effect; nearly all actives have a fitted effect of over 60% in size
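Measured in stably transfected Huh7 cells bearing a Rab9 promoter–luciferase construct: 24 h compound treatment at 37 °C, followed by luminescence detection.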
Active calls of the source: *; ? = inconclusive; / = no result given; [ ] = remark or other dose. In the library only some 7.3% were active in any assay of this set; here they are far more common. Calls follow the shape of the dose curve; as a rule, active = well fitted curve in the direction sought with a large enough effect; inconclusive = small, poorly fitted or top-dose-only effect, or another doubt; inactive = no such curve, though single readings can be large; an effect the other way counts as inactive or inconclusive. Potency is read from the fitted curve at half-maximal effect.

SMILES | SMN2 splice enh | NPC1 promoter act | FLuc modulator | KinaseGlo FLuc | Rab9 prom act
CCc1nc(SCc2cc(=O)c3cc(F)ccc3[nH]2)n[nH]1 | / | / | -5% | / | /
Cn1c(=O)c(=O)n(C)c2cc(C(=O)NCc3ccccc3Cl)ccc21 | 0% | / | -10% | / | /
O=C(Nc1ccc(-c2cn3c(n2)SCC3)cc1)c1ccc2c(c1)OCO2 | 4% | 22% | ? | -24% | ?
CCOC(=O)c1ccccc1NC(=O)CSc1ncc(CO)n1Cc1ccc(C)cc1 | / | / | -9% | / | /
O=C(Nc1ccccc1)N1CCc2ccccc2C1 | 14µM* | ? | 21µM* | -13% | 4µM*
CC(C)(C)c1ccc(C(=O)NCc2cccnc2)cc1 | 6% | 22% | ? | -3% | -18%
CCC1(c2ccc(F)cc2)NC(=O)N(CC(=O)Nc2ccc(-c3nc4ccc(C)cc4s3)cc2)C1=O (stereo not given) | 4µM* | 2.8µM* | 3.4µM* | -4% | 1.4µM*
CC1=C(/C=C/C(C)=C/C=C/C(C)=C/C(=O)O)C(C)(C)CCC1O (stereo not given) | -32% | / | / | / | /
Cc1cc(/C=C2\C(=N)N3N=CSC3=NC2=O)c(C)n1Cc1ccccc1 | / | ? | 1.3µM* | / | ?
COc1ccc(-c2nc3ccc(N4CCN(C)CC4)cc3c(=O)[nH]2)cc1 | 49% | 22% | 15µM* | 0% | 28%
Cc1nn(Cc2ccccc2)c(Cl)c1C(=O)NCCc1ccccc1 | 14µM* | 2.5µM* | 9.5µM* | 4% | 2.2µM*
CCOc1ccc2nc(SCC(=O)c3ccc(Cl)s3)sc2c1 | -13% | -3% | ? | 0% | 0%
CC(CC(=O)c1cccs1)CC(=O)c1cccs1 | ? | 2.8µM* | 21µM* | -3% | 2.8µM*
CCSc1ncc(Cl)c(C(=O)N2CCN(c3ccccc3OC)CC2)n1 | -1% | / | -1% | / | /
CCOC(=O)c1cc(-c2ccccc2)n(-c2cccc(C(=O)Nc3cccc(SC)c3)c2)c1C | / | / | 2% | / | /
COc1ccc(Nc2oc(COc3cccc(C)c3)nc2C#N)cc1 | 19% | ? | 5.4µM* | -2% | ?
O=C1C2=C(Nc3ccccc3SC2c2ccccc2C(F)(F)F)c2ccccc21 (stereo not given) | -22% | / | -1% | / | /
COc1cc(/C=N/Nc2ccc(C(=O)O)cc2)ccc1O | ? | ? | 1.9µM* | -17% | ?
CC(C)(C)N1C(=O)c2ccc(C(=O)O)cc2C1=O | -6% | 0% | 4% | -1% | 0%
CC(C)(C)C(=O)NC1(C(F)(F)F)C(=O)Nc2c1c(=O)[nH]c(=O)n2-c1ccccc1 (stereo not given) | -2% | / | 2% | / | /
COc1ccc(-n2nc3ccccc3n2)cc1 | 7% | 19% | ? | -2% | 28%
CCCCOc1ncnc2c1[nH]c1ccc(F)cc12 | -56% | -14% | 2.7µM* | -1% | -25%
CCc1cccc2c(C(=O)COC(=O)c3ccccc3)c[nH]c12 | 26% | ? | 2.4µM* | 1% | ?
CCOC(=O)c1cc(-c2ccc(OC(F)F)cc2)nc2nc(SC)[nH]c(=O)c12 | / | 1% | 6µM* | / | -4%
CC(=O)Nc1cccc(-c2csc(Nc3ccc(C)cn3)n2)c1 | 2.2µM* | 1µM* | 0.43µM* | -1% | 0.89µM*
SMILES | SMN2 splice enh | NPC1 promoter act | FLuc modulator | KinaseGlo FLuc | Rab9 prom act
Cc1ccccc1SCC(=O)OCC(=O)Nc1sccc1C(N)=O | -5% | -5% | -8% | -1% | 1%
COc1ccc(OCc2cc(C(=O)NCC(C)(C)N3CCOCC3)no2)c(Cl)c1 | / | 4% | ? | / | 17%
Cc1ccc(N2C(=O)Nc3cc(Cl)c(Cl)cc3N2O)cc1Cl | -19% | -1% | 17µM* | 0% | 0%
COc1cc(NC(=O)Cn2c(=O)cc(C)c3c(C)nn(-c4ccc(C)cc4)c32)cc(OC)c1 | / | / | -3% | / | /
O=C(Cn1c(=O)nc(-c2ccccc2)c2cc(Cl)ccc21)NCc1ccccc1 | / | / | -13% | / | /
COc1ccc(Cl)cc1NC(=O)CN1c2ccccc2S(=O)(=O)c2ccccc21 | / | / | -3% | / | /
c1ccc(Nc2nc(CSc3ncn[nH]3)cs2)cc1 | -28% | ? | 15µM* | -1% | ?
COc1cc(C)ccc1OCC(=O)OCC(=O)c1cc(C)n(CC2CCCO2)c1C (stereo not given) | / | 0% | ? | / | 1%
COc1ccc(C)c2sc(NC(=O)C3=COCCO3)nc12 | ? | 14% | 5.4µM* | -2% | 15%
COc1cccc(CNC(=O)CNS(=O)(=O)c2ccc3nc(C)sc3c2)c1 | 7% | / | -7% | / | /
COc1ccc(NC(=O)CN2C(=O)NC(c3ccccc3)(c3ccccc3)C2=O)cc1 | / | -3% | 21µM* | / | -2%
COc1cccc(OCc2cc(C(=O)NC3CCOCC3)no2)c1 | / | ? | 24µM* | / | ?
